Rows were chosen to be rich in hits. Some 2.3% of all compounds tested hit in one or more screens of this group.
CHO-K1 Ca ag – nonselective activator or artifact in parental CHO-K1 cells. Fluo-8 calcium fluorescence; scaled to maximal ATP response, vehicle zero. activation, % at 3 µM. 0.48% of 360,000 active. AID 602248; in the data active = activation above about 15%;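 note: untransfected CHO-K1 host cells lacking M1 receptor as counterscreen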
CHO-K1 Ca antag – counter-screen for M1 antagonists: effect in parental CHO-K1 cells | 0.6% of 360,000 active | ATP-induced calcium, Fluo-8 fluorescence | inhibition, % at 3 µM | AID 602250;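 active = inhibition above a per-plate cutoff, the plate's mean sample inhibition plus 3 SD, cut at about 24% in these data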;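 note: 0% = DMSO plus EC80 ATP and 100% = DMSO alone without ATP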
M1 PAM – potentiates human M1 receptor response to acetylcholine | P11229 | CHO-K1 hM1, Fluo-8 calcium fluorescence, ACh EC20; 0% = ACh EC20, 100% = maximal ACh | activation, % at 3 µM | 0.088% of 360,000 active | AID 588819; in the data active = activation above about 19%, passing the limit was not always enough
Target sequence (P11229 whole entry, looked up): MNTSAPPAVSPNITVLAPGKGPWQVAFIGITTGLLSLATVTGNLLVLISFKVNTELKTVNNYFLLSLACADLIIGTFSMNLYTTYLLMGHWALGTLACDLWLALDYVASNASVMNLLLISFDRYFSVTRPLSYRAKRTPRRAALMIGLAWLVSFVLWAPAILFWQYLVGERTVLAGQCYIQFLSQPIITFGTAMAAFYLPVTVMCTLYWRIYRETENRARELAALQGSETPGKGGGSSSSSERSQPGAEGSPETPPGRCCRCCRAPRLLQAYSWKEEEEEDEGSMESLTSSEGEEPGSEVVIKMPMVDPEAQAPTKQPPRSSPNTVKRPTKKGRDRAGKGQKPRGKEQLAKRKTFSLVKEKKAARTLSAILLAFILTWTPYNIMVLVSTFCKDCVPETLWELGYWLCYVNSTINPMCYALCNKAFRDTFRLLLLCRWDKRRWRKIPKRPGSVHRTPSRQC
M1 ag – activates human CHRM1 receptor | activation, % at 3 µM | 0.33% of 360,000 active | CHO-K1 hM1, Fluo-8 calcium fluorescence, agonist mode; 0% DMSO, 100% acetylcholine EC100 | P11229;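 active = activation above the run's mean compound activation plus 3 SD, cut at about 16% in these data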;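 note: peak over basal fluorescence ratio within a 140 s kinetic read after compound addition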
CHRM1 antagonist – human CHRM1 antagonism. 1.3% of 360,000 active. inhibition, % at 3 µM. P11229. AID 588852. CHO-K1 hM1, Fluo-8 calcium fluorescence, ACh EC80 antagonist;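 active = percent inhibition above its own plate's cutoff, namely the mean of that plate's compound wells plus 3 SD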;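 note: peak over basal fluorescence ratio during 140 s after agonist addition; 0% = ACh EC80 plus DMSO and 100% = DMSO alone without agonist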
M1 PAM parental – counter-screen for M1 PAMs: effect in parental CHO-K1 cells; ATP EC20, Fluo-8 calcium fluorescence; 0% at ATP EC20, 100% at ATP max; activation, % at 3 µM; 0.02% of 360,000 active; AID 602247;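 active = activation above the run cutoff, the mean activation of all test compounds plus 3 SD, cut at about 40% in these data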;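 note: peak over basal fluorescence ratio in a 140 s read after ATP addition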
Numbers without * were called inactive; x = no result shown.

SMILES | CHO-K1 Ca ag | CHO-K1 Ca antag | M1 PAM | M1 ag | CHRM1 antagonist | M1 PAM parental
COc1cccc(C(=O)C2CCCN(C/C=C/c3ccccc3OC)C2)c1 (stereo not given) | 2 | -20 | -17 | -8 | 21 | -4
Cc1oc(-c2cc(F)cc(F)c2)nc1CN1CCSCC1 | 1 | 10 | 4 | -2 | -6 | -3
CCc1ccc(CN2CCC(n3nccc3NC(=O)c3ccccc3Cl)CC2)cc1 | 9 | 0 | 6 | 28* | -16 | 4
Cc1ccc(C)[n+](CC(=O)c2ccc(-c3ccccc3)cc2)c1 | 0 | 12 | -34 | -16 | 44* | 17
c1ccc(Sc2ccccc2CN2CCCC2)cc1 | 1 | 2 | -24 | -9 | 79* | 4
CC1(C(=O)NS(=O)(=O)Cc2ccccc2)CCN1C(=O)C1(c2ccc(Cl)cc2)CCC1 (stereo not given) | 0 | -7 | 9 | -2 | -7 | 0
CCCc1nc2ccc(Cl)cn2c1Cc1ccsc1 | 2 | 11 | 2 | -10 | -2 | 11
COCCCn1c(N)c(-c2nc3ccccc3n2C)c2nc3ccccc3nc21 | 10 | 7 | -12 | 4 | 28* | 7
O=C(Nc1cccc(S(=O)(=O)NC2=NCCC2)c1)c1cn(-c2ccccc2)nc1-c1ccc(F)cc1 | 5 | -13 | 1 | -5 | 17 | 13
O=C(Nc1cccc(/C=C/c2ccccn2)c1)c1ccc(-n2cncn2)cc1 | 6 | 0 | -15 | 3 | 31* | 1
O=S(=O)(NC1CCSc2ccccc21)c1ccc(Cl)nc1 (stereo not given) | 0 | -8 | 0 | -9 | -6 | -8
O=C(CNC(=O)c1ccco1)NCc1ccc2c(c1)OCO2 | 1 | -14 | 9 | -4 | -8 | 16
OC1(c2ccc(OC(F)F)cc2)CSC(=Nc2cccnc2)N1C1CC1 (stereo not given) | 8 | 12 | -16 | 1 | 21* | 3
O=S(=O)(c1ccccc1)N(CC1CO1)c1ccccc1 (stereo not given) | 16* | -9 | 10 | -4 | -4 | 29
COc1ccccc1CCNC(C)CCc1ccc(O)cc1 (stereo not given) | 1 | -8 | -12 | -8 | 11 | 15
CC(CN(C)C)CN1c2ccccc2CCc2ccccc21 (stereo not given) | 1 | 8 | -26 | -4 | 98* | 8
COc1ccc(NC(=O)CN2CCN(C3c4ccccc4-c4ccccc43)CC2)c(OC)c1 | 0 | -44 | 2 | -1 | -5 | 52*
COc1ccc(CNC(=O)COC(=O)c2cc3ccccc3o2)cc1 | 0 | 21 | -13 | -2 | 29* | -20
O[Si](CCCN1CCCCC1)(c1ccc(F)cc1)C1CCCCC1 (stereo not given) | 2 | -1 | -26 | -6 | 97* | 15
COCCSc1ccccc1C(=O)Nc1ccc(Cl)cn1 | 1 | -9 | 12 | -6 | -11 | 21
COC(=O)c1ccc(/C=C/c2c(-c3ccsc3)sc3ccccc23)cc1 | 0 | -11 | -14 | -7 | 40* | -11
CCOC(=O)N1CCN(S(=O)(=O)c2ccc(Cl)cc2)CC1 | 1 | -4 | 11 | 1 | -14 | 7
O=CN1Cc2[nH]c3ccccc3c2N(c2ccc(Cl)cc2)C1=O | 0 | 27* | 2 | -3 | 11 | -8
O=C(Nc1ccccc1)Nc1cc(OCC(F)(F)F)cc(OCC(F)(F)F)c1 | 13 | 32* | -21 | -1 | 25* | -12
CCCOc1ccc(C(=O)NNC(=S)NC(=O)c2cc(-c3ccc(Cl)cc3)nc3ccccc23)cc1 | 0 | 13 | 4 | -2 | 4 | 3
SMILES | CHO-K1 Ca ag | CHO-K1 Ca antag | M1 PAM | M1 ag | CHRM1 antagonist | M1 PAM parental
O=C(c1[nH]c(C(F)(F)F)nc1-c1ccccc1)N1CCCCC1 | 0 | 26* | 0 | -1 | 2 | -7
O=C(COc1ccc([N+](=O)[O-])cc1)NNC(=O)c1cccs1 | 0 | -4 | 8 | -2 | 3 | -13
CCOC(=O)C1CCCN(C/C(O)=C(\C#N)c2nc(-c3ccc(Cl)cc3)cs2)C1 (stereo not given) | 0 | 4 | -10 | 25* | 8 | -6
CCn1c(SCC(=O)NCCc2ccc(F)cc2)nnc1-c1cccs1 | 0 | 26* | -7 | -4 | 16 | -7
COc1ccc(-c2ccc(=O)n(CC(=O)NCC3COCCO3)n2)cc1 (stereo not given) | 1 | -8 | 8 | 0 | -23 | 15
COc1ccccc1CNS(=O)(=O)CCNCc1ccco1 | 0 | -5 | 2 | -3 | -2 | 18
CCOC(=O)C1CCCN(C(=O)c2cc(COc3ccc(C)nc3)on2)C1 (stereo not given) | 6 | -7 | -4 | 27* | 4 | 13
COc1ccc(-n2c(SCC(=O)N/N=C(\C)c3cccnc3)nc3ccccc3c2=O)cc1 | 1 | -10 | 11 | -3 | -19 | 21
Cc1ccc(OCc2cnc(Cl)s2)c(C)c1 | 0 | -8 | 11 | -5 | -16 | 12
COc1cc(C(=S)N2CCOCC2)ccc1OC(=O)c1ccc(Br)cc1 | 12 | 28* | -18 | 1 | 47* | 7
O=C(NCCN1CCOCC1)c1ccc2c(c1)N(Cc1ccccc1F)C(=O)CS2 | 0 | -14 | -18 | -3 | 59* | 21
COc1ccc(OC)c(/C=N/N=C2\SCC(=O)N2Cc2ccco2)c1 | 2 | -14 | -3 | -5 | 4 | 19
COc1ccc(C(C(=O)NCc2ccccc2)N(Cc2ccco2)C(=O)c2snc(C(N)=O)c2N)cc1 (stereo not given) | 7 | 8 | -16 | 1 | 33* | 7
CC(C)N1CCCC(C)(C(=O)Nc2ccccc2)C1 (stereo not given) | 1 | -10 | 2 | -3 | 4 | 14
CCOc1cccc(-c2c(C(=O)N/N=C/c3ccncc3)nnn2-c2nonc2N)c1 | 1 | 3 | 6 | 3 | -12 | 4
CN1CCN(NC(=O)Nc2cccc(F)c2)CC1 | 6 | 3 | -13 | -3 | 31* | 3
CC1CCc2nc(/C(C#N)=C/c3ccncc3)sc2C1 (stereo not given) | 1 | -9 | 15 | -9 | -9 | 13
O=C(NCc1ccon1)C1CCC(=O)N(CCc2ccc(Cl)cc2)C1 (stereo not given) | 0 | 15 | 19 | 7 | -11 | -17
CC(C)Oc1ccc(CNC(=O)CC(c2ccccc2)c2cc(Cl)ccc2O)cc1 (stereo not given) | 1 | -11 | 0 | -6 | 7 | 9
Cc1c(CN2CCC(Oc3ccc(C(=O)N4CCCCC4)cc3)CC2)cnn1C | 1 | -10 | -8 | -5 | 6 | 11
COCCNC(=O)C1(C)CCN(C(=O)c2ccc(OC)c(F)c2)C1 (stereo not given) | 0 | 14 | 1 | -3 | 0 | -12
c1cnc2ncc3sccc3c2c1 | 19* | -4 | 8 | -7 | -3 | 22
